# IEC-6 tox: counter-screen for KLF5 inhibitors: cytotoxicity in IEC-6 cells. IEC-6 cytotoxicity, luminescence viability. AID 1825. inhibition, % at 5 µM. 290,000 compounds, 0.78% hits; in the data active = inhibition above about 22%
# Ba/F3 V617F tox: reduce viability of Ba/F3 cells dependent on JAK2V617F. inhibition, % at 5.6 µM. Ba/F3 EpoR-JAK2V617F viability, ATP luminescence. 220,000 compounds, 1.1% hits. AID 1446;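 active = inhibition above the campaign mean plus 3 SD over all tested compounds, cut at about 24% in these data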;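 note: cytokine-independent growth of Ba/F3 cells driven by EpoR plus mutant JAK2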
# aSyn 5UTR inh: MLPCN primary screen, SNCA 5' untranslated region. alpha-synuclein 5'UTR reporter, inhibitor activity. inhibition, % (tested at 7.5 µM). 300,000 compounds, 0.82% hits. AID 1813; in the data active = inhibition above about 60%; inconclusive = no clear call, values can overlap the other calls;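 note: H4 neuroglioblastoma cells stably carrying SNCA 5'UTR luciferase fusion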
# BaF3 parental: counter-screen for JAK2V617F inhibitors: parental Ba/F3 viability inhibitors. CellTiter-Glo ATP luminescence. inhibition, % at 5.6 µM. 220,000 compounds, 1.1% hits;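 active = inhibition above a per-campaign cutoff, the mean inhibition of all tested compounds plus 3 SD, cut at about 27% in these data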
# KLF5 inh: inhibitors of KLF5 expression; DLD-1 KLF5 promoter-luciferase reporter, luminescence; inhibition, % at 5 µM; 290,000 compounds, 0.23% hits; AID 1700;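 active = inhibition above a per-plate limit of that plate's mean compound inhibition plus 3 SD, cut at about 60% in these data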;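 note: higher means less KLF5 promoter-driven luciferase light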
# APP transl inh: APP translation inhibition | SH-SY5Y APP 5'UTR-luciferase reporter, luminescence | inhibition, % at 2 µM | 190,000 compounds, 0.82% hits | AID 1285;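 active = inhibition above a set limit, derived from the sample mean plus 3 SD, cut at about 45% in these data; inconclusive = one replicate passes the limit while the other fails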
# Numbers stand for hits; n = inactive; u = inconclusive; x = no result given. Shown are actives, neighbours in structure and some others; about 2.1% of the full set was active somewhere.
SMILES,IEC-6 tox,Ba/F3 V617F tox,aSyn 5UTR inh,BaF3 parental,KLF5 inh,APP transl inh
COC(=O)N/N=C/c1cc(Br)ccc1O,n,n,n,n,n,n
Cc1cc(C)c(NS(=O)(=O)c2cccc3cccnc23)c(C)c1,n,n,n,n,n,n
CN(C)c1ccc(/C=C(\C#N)c2ccccc2)cc1,73.8,83.1,x,76.1,n,x
O=C(Cc1ccccc1)Nc1cccc(N2C(=O)C=CC2=O)c1,n,n,n,n,n,67
O=C(Nc1cccs1)Nc1c(F)c(F)c(F)c(F)c1F,n,43,n,52,n,n
Cn1c(CN2CCN(S(C)(=O)=O)CC2)nc2cc([N+](=O)[O-])ccc21,n,x,n,x,n,x
COc1cccc(CN2CC(C(=O)NCCOc3cccnc3)CCC2=O)c1 (configuration not stated),n,x,n,x,n,x
CCN(Cc1ccc(O)cc1)CC1CCCN(CCc2cccc(F)c2)C1 (configuration not stated),n,x,n,x,n,x
Cc1ccc(-n2nc3cc(C)c(NC(=S)NC(=O)/C=C/c4ccco4)cc3n2)cc1,n,68,n,63,n,n
O=C1/C(=C/c2cccc([N+](=O)[O-])c2)CCc2ccccc21,n,n,n,n,n,n
Cc1ccc(-c2nc(NC(=O)c3nn(C)cc3[N+](=O)[O-])sc2C)cc1C,n,91.9,n,85.2,n,95.8
O=S1(=O)Nc2c(ccc3cccnc23)-c2ccccc21,67.2,n,n,n,n,59.9
CCN(CC)c1ccc(/C=N/NC(=O)c2cccc(S(=O)(=O)N3CCOCC3)c2)c(O)c1,n,n,129,n,n,60
CCCOc1ccc(CSc2nc3ccccc3[nH]2)cc1,n,n,n,44.5,n,n
O=C(N/N=C/c1cc(Br)ccc1O)c1cccc(N2CCCC2=O)c1,n,n,68,n,n,n
O=C(O)CCSc1ncnc2sc(-c3ccccc3)cc12,n,n,88,n,n,x
Cc1ccc(OCc2cc(C(=O)NC3CCc4ccccc43)no2)cn1 (configuration not stated),n,x,n,x,n,x
CN1c2ccccc2C(C)(C)C12C=Nc1c(cc(N3CCOCC3)c3ccccc13)O2 (configuration not stated),n,n,n,n,n,n
Cn1c(=O)[nH]c(=O)c2c1nc(CN1CCN(c3cccc(Cl)c3)CC1)n2CCCc1ccccc1,n,n,n,n,n,n
CC(=O)Nc1nc2ccccc2n1Cc1ccccc1C,n,n,66.6,n,n,n
CC(C)CN(C(=O)COC(=O)CNC(=O)c1ccccc1)c1c(N)n(Cc2ccccc2)c(=O)[nH]c1=O,x,x,n,x,x,x
CCN(CC(=O)NCc1ccc(Cl)cc1)C(=O)CSCC(=O)Nc1cccc(C)c1,n,x,n,x,n,x
Cc1ccc2oc(-c3cccc(NC(=O)C4CCCO4)c3)nc2c1 (configuration not stated),n,n,n,n,n,n
O=C(N/N=C/c1cc(Br)ccc1O)c1ccccc1Cl,n,n,67,n,n,n
COc1cccc(CNC(=O)CCN2C(=O)[C@@H]3Cc4ccccc4CN3C2=O)c1,n,x,n,x,n,x
SMILES,IEC-6 tox,Ba/F3 V617F tox,aSyn 5UTR inh,BaF3 parental,KLF5 inh,APP transl inh
Cc1cc2nc(N=C(N)N)nc(C)c2cc1C,n,73,x,65,n,n
O=C(CCS(=O)(=O)c1ccccc1)Nc1cccc2c1C(=O)NC2=O,n,n,n,n,n,n
COc1cccc(/C=N/NC(=O)c2cc3cc([N+](=O)[O-])ccc3s2)c1O,n,n,107,n,n,51
Cc1nc2ccccc2n1CC(O)COCC1CC=CCC1 (configuration not stated),n,n,n,n,n,n
CCCCn1c(=O)c(C(=O)N/N=C/c2ccc(F)cc2)c(O)c2ccccc21,n,n,n,79.7,n,n
Cc1cccc(C)c1NC(=O)Nc1cccs1,n,n,n,n,n,n
COc1ccccc1C(=O)NCC(=O)N/N=C/c1ccc([N+](=O)[O-])cc1,n,n,n,47.7,n,n
NNC(=O)c1[nH]c2ccc(Br)cc2c1-c1ccccc1,n,n,n,n,n,x
O=C(NCCOc1ccc(F)cc1)C1CCC(=O)N(CCN2CCOCC2)C1 (configuration not stated),n,x,n,x,n,x
O=C(NCc1ccccn1)c1cccc(S(=O)(=O)NCc2ccccc2)c1,x,x,n,x,x,x
CCN(CC)CCCNC(=O)c1cc(-c2ccccc2)c(N2CCCCC2)s1,n,x,n,x,n,x
CCC(=NCCc1c(C)[nH]c2ccc(OC(F)(F)F)cc12)C1=C(O)CC(c2ccccc2)CC1=O (configuration not stated),n,n,107,n,n,78
CCN(CC)c1ccc(/C=N/NC(=O)c2c(Cl)cnn2C)c(O)c1,n,n,90,n,n,60
COc1ccc2c(C)nc(Nc3nc(C)c(C)c(=O)[nH]3)nc2c1,n,n,103,n,n,n
COc1ccc(CC(=O)Nc2ccc(-c3cn4ccccc4n3)cc2)cc1,n,n,n,n,n,58
CCN1C/C(=C/c2cccc([N+](=O)[O-])c2)C(=O)/C(=C/c2cccc([N+](=O)[O-])c2)C1,n,n,x,n,n,94
COc1ccc(-n2ncc3c2CC(C)(C)CC3NC(=O)c2c(C)cc(=O)oc2C)cc1 (configuration not stated),n,x,n,x,n,x
CC1CN(S(=O)(=O)c2ccccc2)C(C)N1C(=O)N1CCOCC1 (configuration not stated),n,x,n,x,n,x
Cc1cc(S(=O)(=O)c2ccc([N+](=O)[O-])cn2)ccc1Br,x,x,n,x,x,x
Cc1ccc2nc3sc(C(=O)N4CCOCC4)c(N)c3cc2c1,n,n,99.7,n,n,n
CCc1ccc2nc(N=C(N)N)nc(C)c2c1,n,50,n,45,n,n
O=C(N/N=C/c1ccccc1O)c1cccc(C(F)(F)F)c1,n,n,82,n,n,54
Cc1cc(C)cc(NC(=O)/C(C#N)=C/c2cn(CC(=O)NCc3ccco3)c3ccccc23)c1,n,n,111,n,n,n
C/C(N)=C(/C#N)C(=O)COC(=O)CNS(=O)(=O)c1ccc2ccccc2c1,n,50.5,n,59.6,n,x
O=C(CNC(=O)c1ccc(F)cc1)c1ccc(Cl)cc1,n,x,n,x,n,x
Cc1ccc(-n2nc3ccc(NC(=S)NC(=O)/C=C/c4ccco4)cc3n2)cc1,n,n,n,n,n,n
O=C(c1cc2sccc2n1Cc1ccc(F)cc1)N1CCCc2ccccc21,n,n,n,n,n,58.4
Cc1cc(NC(=S)N(CCCN2CCN(C)CC2)Cc2ccco2)ccc1Cl,n,35,n,27,n,n
COc1cccc(NC(=O)CSc2nc3ccccc3nc2N2CCOCC2)c1,n,x,n,x,n,x
O=C(Cn1nnnc1CN1CCOCC1)N1CCC(c2cccc(Cl)c2)C1 (configuration not stated),n,x,n,x,n,x
